Screening data: PubChem BioAssay, National Center for Advancing Translational Sciences (NCATS)
IMPase cell inh = cell-permeable inhibitors of inositol monophosphatase (IMPase) | CHO-M1 cells, IP1 accumulation, HTRF TR-FRET ratio | AID 901 | inhibition (IP1 accumulation), % at 46.1 µM | 120,000 tested, under 10 active | P97697; active means well fitted curve in the direction sought with a large enough effect in the signal ratio, not every such curve was filed as active; inconclusive means small, poorly fitted or top-dose-only effect, or a change in a side signal; inactive means no such curve, though single readings can be large or run the other way; the % refers to the signal ratio;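 further: cells stimulated with carbachol in lithium chloride buffer; higher means more IMPase inhibition seen as more IP1 and lower FRET ratio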
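Cellular IMPase inhibition is scored as a rise in cytosolic IP1, detected by competitive TR-FRET between d2-labelled IP1 and a europium anti-IP1 antibody. M1-expressing CHO cells were stimulated with carbachol for 30 min at 37C, with lithium (50 mM LiCl) present in the buffer.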
ALOX12 inhib = blocks human 12-lipoxygenase activity | purified 12-hLO, xylenol orange hydroperoxide absorbance | AID 1452 | P18054 | Potency, µM (doses to about 57.1 µM), usual class: inhibitors | actives 0.12% (n = 150,000); further: nearly all actives have a fitted effect of over 55% in size
Target sequence (P18054 whole entry, looked up): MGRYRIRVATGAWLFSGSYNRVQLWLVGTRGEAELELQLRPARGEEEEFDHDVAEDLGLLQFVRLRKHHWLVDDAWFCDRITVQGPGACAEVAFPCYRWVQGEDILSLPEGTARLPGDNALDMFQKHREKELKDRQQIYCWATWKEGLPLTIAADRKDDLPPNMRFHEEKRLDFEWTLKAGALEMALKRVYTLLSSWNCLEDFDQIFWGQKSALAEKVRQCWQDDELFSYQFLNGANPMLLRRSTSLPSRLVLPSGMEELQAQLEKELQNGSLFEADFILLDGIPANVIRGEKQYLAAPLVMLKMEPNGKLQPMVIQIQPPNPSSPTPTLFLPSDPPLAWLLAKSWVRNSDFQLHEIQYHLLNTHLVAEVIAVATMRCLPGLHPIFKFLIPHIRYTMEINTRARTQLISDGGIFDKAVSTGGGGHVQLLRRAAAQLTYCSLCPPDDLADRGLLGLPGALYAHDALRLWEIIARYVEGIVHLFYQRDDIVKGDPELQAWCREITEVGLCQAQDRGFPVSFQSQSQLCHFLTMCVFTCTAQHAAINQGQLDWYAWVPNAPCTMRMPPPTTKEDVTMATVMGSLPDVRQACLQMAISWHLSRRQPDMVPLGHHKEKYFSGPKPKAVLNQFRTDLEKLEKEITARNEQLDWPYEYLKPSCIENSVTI
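150 nM 12hLO, 25 mM Hepes pH 7.0 + 0.01% Triton X-100; cpd preinc 15 min RT; 40 uM arachidonic acid, 30 min RT; Fe-XO 30 min; A573/A405 ratio as read-out.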
HPGD block = inhibitors of human 15-hydroxyprostaglandin dehydrogenase (HPGD); P15428; purified HPGD, NADH fluorescence kinetic, PGE2 substrate; Potency, µM, usual class: inhibitors; actives 4.3% (n = 150,000); AID 894; active means well fitted inhibition curve with a large enough effect, not every such curve was filed as active; inconclusive means small, poorly fitted or top-dose-only effect, or another doubt; inactive means no such curve, though single readings can be large or run the other way
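20 nM HPGD preincubated 15 min at room temperature with compound in 50 mM Tris-HCl pH 8, 0.01% Tween 20. Started with 1 mM NAD+ and 30 uM prostaglandin E2; NADH fluorescence (360/450 nm) read 5 times over 30-s intervals, last minus first.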
IMPase Li inh = cell-permeable IMPase inhibitors with lithium potentiation; CHO-M1 cells, IP1 TR-FRET (IP-One), carbachol + lithium; Potency, µM (top dose mostly 59.4 µM), most hits filed as inhibitors; actives 0.35% (n = 210,000);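 further: IP1 builds up when IMPase is blocked and the TR-FRET signal falls; nearly all actives have a fitted effect of over 50% in size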
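CHO-M1, 2000 cells/well, 16–30 h culture; cpd + low Li+, 30 min 37C; lysis with d2-IP1/Eu-anti-IP1 Ab, 10 min RT; TR-FRET 665/620 ratio and 620 channel; AC50 via Hill.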
ALDH1A1 block = blocks purified human ALDH1A1 activity; P00352; Purified ALDH1A1, NADH fluorescence, propionaldehyde substrate; Potency, µM (doses to about 75.3 µM), usual class: inhibitors; actives 7.3% (n = 220,000); AID 1030; active means well fitted inhibition curve with a large enough effect, not every such curve was filed as active; inconclusive means small, poorly fitted or top-dose-only effect, or another doubt; inactive means no such curve, though single readings can be large or run the other way
PNC assembly inh = inhibitors of perinucleolar compartment assembly; PC3M PTB-GFP, PNC prevalence imaging, 16 h; active compounds read low; activity change (PNC), negative = inhibition, % at 10 µM; actives 3.1% (n = 140,000);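 active means readout at or below -70, meaning at least 70% loss of cells showing the perinucleolar compartment, a nuclear body marking cancer cells; inconclusive means readout between -30 and a set limit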
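Compounds are pinned in duplicate onto adhered PC3M cells stably expressing GFP-tagged PTB and incubated 16 h at 37 C. Cells are then fixed, nuclei stained with Hoechst, and PNC-positive cells counted.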
Large screens that a line does not name were inactive. The list is not random: actives were taken first. Their share in the collection is about 11%. Unless noted, the call rests on the fitted dose curve; in most records, active means well fitted curve in the direction sought with a large enough effect; inconclusive means small, poorly fitted or top-dose-only effect, or another doubt; inactive means no such curve, though single readings can be large; an effect the other way counts as inactive or inconclusive.

CCC(=O)OC1(C)C(=O)C=C2C=C(CCCNC(=O)OC(C)(C)C)OC=C2C1=O (centres undefined)	none (no result: IMPase cell inh, PNC assembly inh)
CC[C@H]1OC(=O)[C@H](C)[C@@H](O[C@H]2C[C@@](C)(OC)[C@@H](O)[C@H](C)O2)C(C)[C@@H](O[C@@H]2O[C@H](C)C[C@H](N(C)C)[C@@H]2O)[C@](C)(OC)C[C@@H](C)C(=O)[C@H](C)[C@@H](O)[C@]1(C)O (some centres undefined)	none (no result: IMPase cell inh, PNC assembly inh)
Cc1cccc(NC(=S)NCCc2ccccc2)n1	ALDH1A1 block inconclusive (no result: IMPase cell inh, ALOX12 inhib, HPGD block, PNC assembly inh)
CC(NC(=O)CC(O)(C(F)(F)F)C(F)(F)F)c1ccccc1 (centres undefined)	PNC assembly inh -88
COc1ccc(OC)c(C2CC(=O)c3c([nH]c(C(=O)OCC4CCCO4)c3C)C2)c1 (centres undefined)	ALDH1A1 block inconclusive
O=C1CC(C(=O)Nc2ccc(Cl)cc2[N+](=O)[O-])C2(CCCCC2)O1 (centres undefined)	PNC assembly inh -84 (no result: IMPase cell inh)
O=S(=O)(O)O	ALDH1A1 block inconclusive (no result: IMPase cell inh, PNC assembly inh)
O=C(Nc1cccc(F)c1)N1CCCC2(CCN(C(=O)c3cccc(F)c3)CC2)C1	none (no result: IMPase cell inh, PNC assembly inh)
Cc1ccccc1-c1cncnc1NCc1cccnc1	none (no result: IMPase cell inh, ALOX12 inhib, HPGD block, PNC assembly inh)
CCC(Sc1nnnn1-c1ccccc1)C(=O)Nc1nc2ccccc2s1 (centres undefined)	ALDH1A1 block inconclusive, PNC assembly inh -100
COCCn1c(=O)c(-c2ccc(OC)cc2)nc2cnc(OCc3ccccc3)nc21	ALDH1A1 block inconclusive (no result: IMPase cell inh, ALOX12 inhib, HPGD block, PNC assembly inh)
C#CCN1C(=O)C(O)(CC(=O)c2ccc3c(c2)OCCO3)c2ccccc21 (centres undefined)	ALDH1A1 block 1µM
O=C(c1cc2ccccc2oc1=O)N(Cc1ccco1)Cc1cccs1	ALDH1A1 block inconclusive
CCOc1cc2[nH]c(=S)n(CC3CCCO3)c(=O)c2cc1OCC (centres undefined)	ALDH1A1 block 2.51µM
C=CCNC(=S)NNC(=O)c1cccc(Br)c1	none
O=S(=O)(c1c(F)cccc1F)N1CCN(C(=S)NCc2ccc3c(c2)OCO3)CC1	ALDH1A1 block 4µM (no result: IMPase cell inh, ALOX12 inhib, HPGD block, PNC assembly inh)
O=C(c1cc2ccccc2oc1=O)N(Cc1cccs1)Cc1cccs1	ALDH1A1 block 11.2µM
Cc1cc(C)cc(NS(=O)(=O)c2ccc3oc(=O)ccc3c2)c1	none
c1ccc(-n2nnnc2SCCCSc2nc3ccccc3s2)cc1	HPGD block 11µM, ALDH1A1 block 1.3µM
O=C1C(N2CCOCC2)=C(n2nnc3ccccc32)C(=O)c2ccccc21	HPGD block inconclusive, ALDH1A1 block 1.3µM
CCc1nnc(NC(=O)CSc2nc3ccccc3s2)s1	none
N#CC(C#N)=C1C=CC=CN1/C(=C\c1ccco1)C(=O)c1ccccc1	HPGD block 22µM
O=C(NCc1n[nH]c(=S)n1-c1ccccc1)c1ccc(S(=O)(=O)N2CCOCC2)cc1	ALDH1A1 block 18µM, PNC assembly inh inconclusive
COc1ncc2nc(-c3cc(F)cc(F)c3)c(=O)n(-c3ccccc3)c2n1	none (no result: IMPase cell inh, ALOX12 inhib, HPGD block, PNC assembly inh)
COc1ccc(-n2c(N)c(C(=O)NCc3cccnc3)sc2=S)cc1	IMPase Li inh inconclusive
COc1cc(S(=O)(=O)N(Cc2ccc(C)cc2)Cc2ccco2)ccc1-n1cnnn1	ALDH1A1 block 12.6µM
Cc1cc(C)c2c(-n3cccc3)c(NC(=O)OC(C)C)sc2n1	ALDH1A1 block inconclusive
COc1ccc(OC)c(C2CC(=O)c3c([nH]c(C(=O)OC4CCC(C)CC4)c3C)C2)c1 (centres undefined)	none (no result: ALOX12 inhib, HPGD block, IMPase Li inh, ALDH1A1 block, PNC assembly inh)
CCOC(=O)c1c(NC(=O)C2CCCO2)sc(C)c1C (centres undefined)	ALDH1A1 block 14µM (no result: IMPase cell inh, ALOX12 inhib, HPGD block, PNC assembly inh)
COC(=O)c1cc(C(=O)OC)cc(N2C(=O)CC(NNC(=O)c3ccccc3Cl)C2=O)c1 (centres undefined)	ALDH1A1 block inconclusive, PNC assembly inh -99 (no result: IMPase cell inh)
N#CC1=C(N)SC(N)=C(C#N)C1C1CC=CCC1 (centres undefined)	ALDH1A1 block inconclusive
CC(C)Nc1nc(Cl)nc(N(C#N)CN2C(=O)c3ccccc3C2=O)n1	ALDH1A1 block inconclusive (no result: IMPase cell inh)
C=CCc1cccc(/C=N/NC(=O)CNc2cccc3ccccc23)c1O	ALDH1A1 block inconclusive, PNC assembly inh -84 (no result: IMPase cell inh)
Cc1cc(C)c(S(=O)(=O)Nc2ccc3c4c(cccc24)CC3)c(C)c1	ALDH1A1 block inconclusive, PNC assembly inh -88
O=C(c1cccc(COc2ccc(Cl)cc2Cl)c1)N1CCN(c2ccccn2)CC1	ALDH1A1 block inconclusive
Cc1cc(C)cc(C(=O)N2CCCCCC2)c1	HPGD block 16µM
CCN(CC)S(=O)(=O)c1ccc(C(=O)OCC(=O)Nc2sc3c(c2C#N)CCCCC3)cc1	ALDH1A1 block inconclusive (no result: IMPase cell inh)
OC1C2COC(O2)[C@H](O)C1O (some centres undefined)	none (no result: IMPase cell inh, PNC assembly inh)
